The source of these data is PubChem BioAssay.

A short description of assay [1]: P. berghei load reduction in hepatocytes – cell-based, HepG2, luciferase luminescence, HepG2 viability, primary screen (AID 624349; in the data active = parasite load remaining mostly below about 12%, no sharp cut-off; inactive = mostly above about 10%;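 also: 100% = mean of DMSO negative control wells on the same plate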). The conditions noted are these: P. berghei liver stage in HepG2, luciferase luminescence, concentration not given here; parasite load remaining: stronger effect = lower value; viability: measured here: HepG2 viability without parasites.
Assay [2] can be described thus: signal quenchers or enhancers, Cy5 substrate/SSB – biochemical, NIH Clinical Collection, E. coli SSB, artefact control for HCV NS3 helicase inhibitor project (AID 743268; call rule not given here). The conditions noted are these: Cy5-oligo bound E. coli SSB, fluorescence interference.
Assay [3] concerns Hepatitis C virus NS3 helicase. As to the kind of experiment: blockers of NS3h binding to DNA – biochemical, fluorescence polarization, NIH Clinical Collection, primary screen (AID 743270; call rule not given here). The conditions noted are these: NS3 helicase binding to Cy5-dT15 DNA, stronger effect = higher value, concentration not given here.
Assay [4] has as its target Single-stranded DNA-binding protein (Escherichia coli (strain K12)) (UniProt P0AGE0). As to the kind of experiment: SSB-ssDNA binding inhibitors – biochemical, fluorescence polarization, NIH Clinical Collection, counter-screen for HCV NS3 helicase inhibitor project (AID 743271; in the data active = inhibition above about 28%). The conditions noted are these: E. coli SSB-DNA binding, stronger effect = higher value, concentration not given here. Background: Polarisation of emitted light reports the rotation of a fluorescent probe.

Assay [5] is described as follows: compounds distorting NS3 helicase fluorescence signal – biochemical, NIH Clinical Collection, artefact control for HCV NS3 helicase inhibitor project (AID 743272; call rule not given here;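 also: HCV NS3 helicase with a Cy5 labelled single stranded DNA probe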). The conditions noted are these: fluorescence interference counterscreen, HCV NS3 helicase assay; stronger effect = lower value. (The purpose of a counterscreen is to sort out artefacts and off-target activity.)
Assay [6] is described as follows: modulation of C. elegans fzo-1 (AID 1259413; call rule not given here;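 also: fzo-1 mutant C. elegans worms in liquid wells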). The conditions noted are these: C. elegans fzo-1 modulator screen, mean read-out; stronger effect = higher value.
Assay [7] in a line: MELAS cybrid and Rieske KO viability enhancers – cell-based, MELAS cybrids, Rieske KO mouse fibroblasts, CellTiter-Glo, primary screen (AID 1508586;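 active = mean z-score across replicates of 1.96 or higher in either the MELAS or the Rieske mutant cell line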;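 also: z relative to plate mean and SD of compound and empty wells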). The conditions noted are these: low glucose.
Another assay concerns F380Y. Description: BK channel mutant inhibitors and activators – cell-based, U2OS BacMam, thallium flux, beta subunits, selectivity assay, profiling panel (AID 1259406).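 Also: initial slope of Thallos dye fluorescence rise after thallium is added; log ratio against the mean of 0.3% DMSO vehicle wells on the same plate.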 The conditions noted are these: U2OS BacMam BK variants, at 30 µM.
A further assay has as its system F380Y/beta1. The assay is described as above. The conditions noted are these: U2OS BacMam BK variants, at 30 µM.
The test system of a further assay is F380Y/beta2Delta. The description is as above. The conditions noted are these: U2OS BacMam BK variants, at 30 µM.
A further assay relates to F380Y/beta4. The assay is described as above. The conditions noted are these: U2OS BacMam BK variants, at 30 µM.
For assay [8], the target named is Calcium-activated potassium channel subunit alpha-1 (Homo sapiens) + Leucine-rich repeat-containing protein 26 (Homo sapiens) (UniProt Q12791+Q2I0M4). The assay is described as above. The conditions noted are these: U2OS BacMam BK variants, F380Y/Slo1WT/gamma1, at 30 µM.
The test system of another assay is R275C. Described as above. The conditions noted are these: U2OS BacMam BK variants, at 30 µM.
The test system of a further assay is R275C/beta1. The assay is described as above. The conditions noted are these: U2OS BacMam BK variants, at 30 µM.
The subject of a further assay is R275C/beta2Delta. The assay is described as above. The conditions noted are these: U2OS BacMam BK variants, at 30 µM.
A further assay has as its system R275C/beta4. Described as above. The conditions noted are these: U2OS BacMam BK variants, at 30 µM.
The next assay has as its system R275C/Slo1WT/beta2. The description is as above. The conditions noted are these: U2OS BacMam BK variants, at 30 µM.
Assay [9] is described as follows: EMT-state selective cytotoxicity in co-culture – imaging, PC-3E GFP, TEM4-18 mCherry, primary screen (AID 1345086;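 active = compounds killing one labelled cell type while sparing the other, by normalised counts and ratio limits, not self-fluorescent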;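 as to all read-outs here: cells exposed to compound for 72 h before imaging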;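 as to red/green cell ratio (normalised): normalised mesenchymal count divided by normalised epithelial count so high means epithelial killing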). The conditions noted are these: PC-3E GFP / TEM4-18 mCherry co-culture, imaging cell counts, at 1 µM; for red/green cell ratio (normalised): actives lie on both sides, counts scaled to control wells, 1 = unselective.
A short description of assay [10]: viability loss with induced miR-34 in A549 – imaging, A549 dox-inducible miR-34, nuclei and caspase counts, primary screen (AID 1347080;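 active = compounds whose cell count with miR-34 switched on is under 0.7 times the count with it off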). The conditions noted are these: A549 miR-34 inducible, Hoechst nuclei count, 48 h.
The mark [11] stands for this setting: MELAS cybrid survival, CellTiter-Glo 48 h, stronger effect = higher value.
Where [12] appears, read: Rieske KO mouse fibroblast survival, CellTiter-Glo 72 h.
Where [13] appears, read: measured here: epithelial PC-3E GFP cell survival.
Setting [14] is: measured here: mesenchymal TEM4-18 mCherry cell survival.

Values joined by “and” are separate entries in the source; they are usually repeats but may differ in a detail not shown here. Equal values may be shown once. Active and inactive are the calls of the source.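 The calls were made as follows, unless noted: active = thallium flux through the channel raised or lowered by more than 3 SD from vehicle-only wells, actives on both sides; inactive = the rest.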

Sequence of Calcium-activated potassium channel subunit alpha-1 (Homo sapiens) + Leucine-rich repeat-containing protein 26 (Homo sapiens) (Q2I0M4 whole entry, looked up, one chain of several): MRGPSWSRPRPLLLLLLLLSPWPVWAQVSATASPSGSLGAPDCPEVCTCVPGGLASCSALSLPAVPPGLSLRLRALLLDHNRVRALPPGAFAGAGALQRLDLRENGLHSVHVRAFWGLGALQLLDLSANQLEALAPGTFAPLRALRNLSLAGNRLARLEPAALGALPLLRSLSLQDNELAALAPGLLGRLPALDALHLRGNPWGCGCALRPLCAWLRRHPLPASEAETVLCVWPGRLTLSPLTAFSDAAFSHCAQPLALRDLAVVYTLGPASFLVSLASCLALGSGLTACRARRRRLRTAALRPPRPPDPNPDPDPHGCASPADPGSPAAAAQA

`COc1nc(C)nc(Cl)c1NC1=NCCN1`: the parasite load remaining in assay [1] is 85.8% (inactive) and 79.7% (inactive). In addition, the viability (commonly a per cent measure of how many cells are alive, often set against a control) in assay [1] is 72.6% and 70.2%. Besides, the fluorescence ratio in assay [2] is 1.09 (inactive); in [5], 1.07 (inactive). Besides, the values for the inhibition in assay [3] and in assay [4] were 4.36% (inactive) and 5.29% (inactive), respectively. Besides, the mean signal in assay [6] was 246 (inactive). The z-score is -0.211 (inactive) and 0.715 (inactive) in [7] (setting [11]); 0.176 and 0.122 in [7] (setting [12]). Further, the log fold change Tl+ flux was -0.00461 (inactive) with F380Y; -0.0516 (inactive) in the assay with F380Y/beta1; -0.0248 (inactive) in the assay with F380Y/beta2Delta; -0.00507 (inactive) with F380Y/beta4; -0.00669 (inactive) in [8]; -0.0325 (inactive) in the assay with R275C. Besides, the log fold change Tl+ flux with R275C/beta1 is -0.0423 (inactive); in the assay with R275C/beta2Delta it was -0.005 (inactive); in the assay on R275C/beta4, -0.00418 (inactive); in the assay on R275C/Slo1WT/beta2, -0.0114 (inactive).

With `CC(C)(S)C(N)C(=O)O` (stereo not given), the parasite load remaining in assay [1] is 70.2% (inactive) and 91.2% (inactive) and 22.9% (inactive). In assay [1], the viability is 95.3% and 72.3% and 93.1%. In addition, the fluorescence ratio in assay [2] is 1.01 (inactive); in [5] it was 0.98 (inactive). In addition, the inhibition (usually the drop in the measured response relative to a control, in per cent) in [3] is -10.4% (inactive); in [4], -2.76% (inactive). In assay [6], the mean signal is 224 (inactive). In addition, in assay [9], the red/green cell ratio (normalised) was 0.95 (inactive). For the same molecule, the figures for the normalised cell number in assay [9] (setting [13]) and in [9] (setting [14]) were 1 and 0.96, respectively. For the same molecule, the fold change is 0.987 (inactive) and 0.932 (inactive) in assay [10] (stronger effect = lower value, cell number ratio, induced over uninduced); 2.48 and 3.04 in assay [10] (measured here: relative caspase fold change +Dox/-Dox). Moreover, the cell count in assay [10] (measured here: total cells with miR-34 induction, stronger effect = lower value) is 11000 and 11700; in assay [10] (measured here: total cells without miR-34 induction) it was 11100 and 12600. For the same molecule, the z-score was 0.615 (inactive) in assay [7] (setting [11]) and 0.358 in [7] (setting [12]). Besides, the log fold change Tl+ flux is 0.0383 (inactive) with F380Y; -0.0205 (inactive) with F380Y/beta1; -0.0259 (inactive) in the assay with F380Y/beta2Delta; 0.0204 (inactive) in the assay on F380Y/beta4; 0.0127 (inactive) in assay [8]; -0.00906 (inactive) in the assay on R275C. Also, the log fold change Tl+ flux with R275C/beta1 was 0.00628 (inactive); with R275C/beta2Delta it was -0.0298 (inactive); in the assay on R275C/beta4, 0.0197 (inactive); with R275C/Slo1WT/beta2 it was -0.0192 (inactive).

For the molecule `Cc1cnc(C(=O)NCCc2ccc(S(=O)(=O)NC(=O)NC3CCCCC3)cc2)cn1`, the fluorescence ratio is 1.05 (inactive) in [2] and 0.98 (inactive) in assay [5]. For the same molecule, the inhibition in assay [3] is -5% (inactive); in [4] it was -2% (inactive). In [6], the mean signal is 228 (inactive). Besides, the red/green cell ratio (normalised) in [9] is 1.07 (inactive). In addition, the normalised cell number was 0.87 in assay [9] (setting [13]) and 0.93 in assay [9] (setting [14]). Also, the z-score was 0.0771 (inactive) and 0.00808 (inactive) and -0.837 (inactive) in assay [7] (setting [11]); 0.368 and 0.143 and -0.894 in [7] (setting [12]). The log fold change Tl+ flux was -0.0483 (inactive) in the assay with F380Y; -0.0347 (inactive) with F380Y/beta1; -0.0103 (inactive) in the assay with F380Y/beta2Delta; 0.0321 (inactive) in the assay with F380Y/beta4; -0.0267 (inactive) in [8]; 0.0214 (inactive) in the assay with R275C. Further, the log fold change Tl+ flux with R275C/beta1 was 0.0314 (inactive); in the assay on R275C/beta2Delta, 0.0193 (inactive); in the assay with R275C/beta4, 0.0322 (inactive); in the assay with R275C/Slo1WT/beta2, 0.0429 (inactive).
